Rows were chosen to be rich in hits. Some 11% of all compounds tested hit in one or more screens of this group.
G9a block – qHTS Assay for Inhibitors of Histone Lysine Methyltransferase G9a. Histone-lysine N-methyltransferase EHMT2 (Homo sapiens), Q96KQ7. G9a H3K9 monomethylation, AlphaScreen, 2 h. Potency, µM (titrated, usually from 102 µM), for the others: at the highest dose activity, negative = inhibition, usual class: inhibitors. 350,000 compounds, 8.8% hits; note: potency is the fitted concentration of half-maximal effect; % is set by controls: 0 for no effect and ±100 for the full control effect; nearly all actives have a fitted effect of over 75% in size
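Step 1: enzyme (final 20 nM) with compound, 15 min RT. Step 2: substrate peptide 500 nM and SAM 20 uM, 2 h RT. Step 3: anti-H3K9me1 antibody and AlphaScreen beads, 10 min, then plate read.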
HP1b chromo inh – HTS for Inhibitors of HP1-beta Chromodomain Interactions with Methylated Histone Tails; Chromobox protein homolog 1 (Homo sapiens), P83916; AlphaScreen HP1-beta / biotin-H3K9me3 peptide binding; Potency, µM (top dose mostly 114 µM), inactives show top-dose activity change, negative = inhibition, hits mostly inhibitors; 390,000 compounds, 0.56% hits; AID 540317, 2011; note: potency is the fitted concentration of half-maximal effect; nearly all actives have a fitted effect of over 70% in size
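Compound inhibition of the preformed complex between 50 nM HP1-beta and 50 nM biotinylated H3K9me3 peptide was read by AlphaScreen. Buffer was PBS pH 7.4 with 0.01% Tween-20. Incubations ran 30 min at room temperature, with 10 ug/mL donor/acceptor beads.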
BAZ2B inh – qHTS Assay for Inhibitors of BAZ2B | AlphaScreen BAZ2B-H3K14Ac peptide displacement | AID 504333, 2011 | Potency, µM (highest dose often 114 µM), for inactives: top-dose activity change, negative = inhibition, most hits filed as inhibitors | 360,000 compounds, 4.4% hits; note: potency is the fitted concentration of half-maximal effect; % is set by controls: 0 for no effect and ±100 for the full control effect; nearly all actives have a fitted effect of over 60% in size
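Complex of BAZ2B and biotin-H3K14Ac (50 nM apiece) forms over 30 min at RT, then faces library compounds up to 110 uM for another 30 min; AlphaScreen beads added, 20 min dark incubation, luminescence read.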
L3MBTL1 inh – qHTS Assay for the Inhibitors of L3MBTL1 | Lethal(3)malignant brain tumor-like protein 1 (Homo sapiens), Q9Y468 | AlphaScreen L3MBTL1–H3K9me1 peptide binding | Potency, µM (doses to about 57.1 µM), without a hit: at the highest dose activity, negative = inhibition, most hits filed as inhibitors | 230,000 compounds, 0.66% hits | AID 485360, 2010; note: potency is the fitted concentration of half-maximal effect; % is set by controls: 0 for no effect and ±100 for the full control effect; nearly all actives have a fitted effect of over 60% in size
Target sequence (Q9Y468 whole entry, looked up): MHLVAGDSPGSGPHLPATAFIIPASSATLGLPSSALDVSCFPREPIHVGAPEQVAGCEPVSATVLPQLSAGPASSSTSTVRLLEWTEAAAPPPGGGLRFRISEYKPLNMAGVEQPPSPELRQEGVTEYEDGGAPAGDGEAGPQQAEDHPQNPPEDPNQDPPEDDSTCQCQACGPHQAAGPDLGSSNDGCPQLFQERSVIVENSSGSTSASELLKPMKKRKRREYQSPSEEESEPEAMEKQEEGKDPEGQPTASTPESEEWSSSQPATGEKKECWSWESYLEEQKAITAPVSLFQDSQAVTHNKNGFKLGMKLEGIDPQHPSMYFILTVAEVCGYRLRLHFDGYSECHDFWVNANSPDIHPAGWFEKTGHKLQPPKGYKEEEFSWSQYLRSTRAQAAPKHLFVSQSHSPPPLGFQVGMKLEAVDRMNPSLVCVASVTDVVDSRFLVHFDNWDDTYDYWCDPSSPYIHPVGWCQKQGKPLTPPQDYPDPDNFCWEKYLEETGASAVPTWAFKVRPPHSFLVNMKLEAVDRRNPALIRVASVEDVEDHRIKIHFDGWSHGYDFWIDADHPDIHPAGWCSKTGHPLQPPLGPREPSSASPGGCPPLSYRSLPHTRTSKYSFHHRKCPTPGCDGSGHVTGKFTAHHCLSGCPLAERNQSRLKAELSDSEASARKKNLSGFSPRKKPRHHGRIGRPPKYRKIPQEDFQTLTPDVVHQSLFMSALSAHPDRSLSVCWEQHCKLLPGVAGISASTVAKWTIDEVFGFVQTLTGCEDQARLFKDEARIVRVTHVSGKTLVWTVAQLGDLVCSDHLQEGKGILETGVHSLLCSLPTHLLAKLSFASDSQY
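Read-out is AlphaScreen signal from streptavidin donor and nickel chelate acceptor beads (10 ug/mL final each) bridging L3MBTL1 (50 nM) and biotinylated K9-monomethylated H3(1-15) peptide (75 nM), after 30 min compound exposure at room temperature.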
PI5P4Ka inh – qHTS for Inhibitors of phosphatidylinositol 5-phosphate 4-kinase (PI5P4K). Phosphatidylinositol 5-phosphate 4-kinase type-2 alpha (Homo sapiens), P48426. PI5P4Kalpha enzyme, ADP-Glo luminescence, 60 min; hits give low values. max response, %. 330,000 compounds, 1.2% hits; active = max response of -50% or lower; inconclusive = between -30% and -50%; inactive = -30% or higher; note: value at the top dose of about 77 µM; % is set by controls: 0 for no effect and ±100 for the full control effect
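qHTS, 1536-well: enzyme/substrate mix, compound by pin tool, 5 microM ATP final; RT 60 min; ADP-Glo reagents 1 (45 min) then 2 (30 min); luminescence.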
JMJD2A Tudor – qHTS Assay for Inhibitors of JMJD2A-Tudor Domain; Lysine-specific demethylase 4A (Homo sapiens), O75164; AlphaScreen JMJD2A-Tudor / H3K4me3 peptide binding; Potency, µM (top dose mostly 114 µM), for inactives: top-dose activity change, negative = inhibition, actives largely listed as inhibitors; 390,000 compounds, 4.4% hits; note: potency is the fitted concentration of half-maximal effect; % is set by controls: 0 for no effect and ±100 for the full control effect; nearly all actives have a fitted effect of over 50% in size
* hit, by the source's call; ? = inconclusive; . = not tested or not shown; ! = a repeat was not active; [ ] = remark or other dose. Unless noted, calls come from the whole dose curve; as a rule, active = well fitted inhibition curve with a large enough effect; inconclusive = small, poorly fitted or top-dose-only effect; inactive = no such curve, though single readings can be large or run the other way.

SMILES | G9a block | HP1b chromo inh | BAZ2B inh | L3MBTL1 inh | PI5P4Ka inh | JMJD2A Tudor
O=[N+]([O-])c1cc(-c2nc(-c3cccnc3)no2)ccc1NCc1ccccc1 | -36.7%[59 µM] | 28.2% | -9.1% | . | . | -19.2%
CCOC(=O)c1c(C)[nH]c(C(=O)OCC(=O)N2CCN(S(=O)(=O)c3ccccc3)CC2)c1C | 0.2% | 5.7% | 0.0% | . | -1.0 | -14.9%
Cc1nc(CCN2C(=O)c3ccccc3C2=O)n[nH]1 | ? | -9.1% | ? | . | ? | 25.1µM*
CCN1CCN(S(=O)(=O)c2ccc(C(C)(C)C)cc2)CC1 | 2.5% | 19.6% | -4.5% | 2.2% | -9.0 | -19.3%
O=C(Nc1nc(-c2ccco2)c(-c2ccco2)s1)c1c(F)cccc1Cl | ? | ? | 39.8µM* | ? | 1.0 | 50.1µM*
C=CCNC(=O)c1ccc2c(=O)n(CCCN3CCCC3=O)c(=S)[nH]c2c1 | ? | 11.2% | ? | . | -17.3 | 50.1µM*
Cc1ccc(C(=O)N/C(=C\c2ccc(Cl)cc2)C(=O)NC2CCCCC2)cc1 | 5.1%[59 µM] | 47.2% | 4.7% | . | . | -5.6%
CCn1c(C(=O)N2CCC(C(=O)NCCc3ccc(C)cc3)CC2)cc2sccc21 | 2.1%[59 µM] | 19.7% | -17.5% | . | . | -16.0%
Cn1c2ccccc2c2cc([N+](=O)[O-])ccc21 | . | 27.5% | -6.5% | 2.5% | -1.0 | -4.9%
COc1ccccc1OCC(=O)NCC1(N2CCOCC2)CCCCC1 | -4.5%[59 µM] | 3.8% | -25.9% | . | . | -20.9%
COc1cc(NCCCCC(C)N)c2nccc(C)c2c1 (centres undefined) | . | . | . | . | -12.2 | .
O=C(Nc1ccc(N2CCOCC2)cc1)c1ccccc1SCC(=O)N1CCCC1 | 7.08µM* | 12.4% | -7.3% | -17.1% | -24.3 | -18.9%
COc1cc(C2N(c3ccccc3)CCN2c2ccccc2)cc(OC)c1OC | ? | -6.1% | ? | -2.1% | . | ?
CCOc1ccc(Br)cc1CNc1ccc2c(c1)OCCO2 | -137.9%[59 µM] | 50.1µM* | 25.1µM* | ? | 13.8 | 28.2µM*
CCc1ccc(NC(=O)CCc2c(C)n(C)c3cc(-c4ccccc4C)nn3c2=O)cc1 | 1.3%[59 µM] | 27.2%[57 µM] | 2.3% | . | . | 1.6%
Cc1c(C)n(C)c2ccc(C(=O)NCCc3ccc(Cl)cc3)cc12 | -48.6%[59 µM] | 12.5% | -25.9% | . | . | -35.1%
CN(CC(=O)Nc1cccc(F)c1)C(=O)CCc1nc2ccccc2c(=O)[nH]1 | 44.7µM* | 11.0% | 12.2% | -5.4% | -7.4 | -18.5%
COCCNC(=O)c1ccc2c(=O)n(CCc3ccccc3)c(SCC(=O)CC(=O)OC)nc2c1 | 0.6%[59 µM] | 45.0% | 0.7% | . | . | -5.5%
CC1=CC(C)(C)N(S(=O)(=O)c2ccc(C)cc2)c2ccc(C)cc21 | 34.5% | 69.3% | 12.4% | . | . | 14.9%
C/C(=N\NC(N)=S)C1=CCC2C3CC[C@H]4CC(O)CC[C@]4(C)C3CC[C@]12C (some centres undefined) | 8.91µM* | ? | -1.3% | . | -18.6 | -18.5%
COC(=O)c1c(NC(=O)C2CC=CCC2C(=O)O)sc(C)c1C (centres undefined) | ? | 19.2% | -3.9% | . | . | -15.8%
Cn1nc(C(=O)NCc2cccc(Cl)c2)c2c1-c1ccccc1SC2 | -23.2%[59 µM] | 8.3% | -2.3% | . | . | -12.6%
Cc1cccc(N2C(=O)CSC23C(=O)N(CC(=O)NCc2ccccc2Cl)c2ccccc23)c1 (centres undefined) | -7.9%[59 µM] | 24.1% | 0.5%[57.1 µM] | . | . | -13.3%
N#C/C(=C(/O)c1ccc([N+](=O)[O-])cc1)c1nnc2n1CCCCC2 | 50.1µM* | 22.0% | ? | -1.4% | -10.0 | 28.2µM*
O=C1c2c(O)cccc2Cc2cccc(O)c21 | 2.51µM*! | 6.6% | ? | ? | -2.5 | -25.2%
SMILES | G9a block | HP1b chromo inh | BAZ2B inh | L3MBTL1 inh | PI5P4Ka inh | JMJD2A Tudor
CCOc1ccc(NCC(=O)c2ccc(C)cc2)cc1 | -8.7%[59 µM] | -15.5% | 35.5µM* | . | 1.9 | ?
Nc1cc2nc3ccccc3oc-2cc1=O | . | -24.5% | 44.7µM* | ? | -28.4 | ?
Oc1ccc2ccccc2c1CNn1cnnc1 | 11.2µM* | 25.4% | 0.1% | . | . | -18.8%
Cc1ccc(OCC(=O)NCCCNC(=O)COc2ccc(C)cc2)cc1 | 35.5µM* | 22.1% | -25.9% | . | 0.2 | -2.3%
O=S(=O)(NCc1nc2cccnc2n1Cc1ccccc1Cl)c1ccc2c(c1)CCCC2 | 3.5%[59 µM] | 19.9%[57 µM] | -7.0% | . | . | -17.4%
CCN(CC)S(=O)(=O)c1ccc(C)c(NC(=S)N2CCN(c3ccccn3)CC2)c1 | 31.6µM* | -9.3% | -17.5% | . | -3.5 | -26.6%
CCOC(=O)/C(C#N)=C1\CC2CCC1(C)C2(C)C (centres undefined) | 3.16µM* | ? | 0.4% | . | -8.8 | -5.1%
CCOC(=O)C1CCN(S(=O)(=O)c2cc3c4c(c2)CC(=O)N4CCC3)CC1 | 4.1%[59 µM] | 38.0% | -16.9% | . | . | -3.9%
O=C(OCC(=O)N1CCCc2ccccc21)c1ccccc1[N+](=O)[O-] | ? | 9.0% | -10.8% | -13.2% | 2.8 | -17.9%
COc1cc2c(cc1OC)CN(CC(=O)Nc1ccc(Cl)c(S(=O)(=O)N(C)C)c1)CC2 | 44.7µM* | . | -25.7% | -10.4% | . | .
CN(C)CCCN(C(=O)COc1ccc(Cl)cc1)c1nc2ccc(F)cc2s1 | 56.2µM* | 39.9% | 16.2% | . | 28.5 | -9.1%
Cc1cn2c(=O)cc(COC(=O)c3ccc(NC(=O)c4ccccc4C)cc3)nc2s1 | 1.4%[59 µM] | 8.3% | -1.4% | . | . | -6.6%
CCC(=O)Nc1ccc(C(=O)NNC(=O)c2cccs2)cc1 | 0.199µM* | 18.7% | -0.3% | -0.3% | . | -13.3%
COc1ccc(N2CCN(CCNC(=O)Nc3ccc([N+](=O)[O-])cc3OC)CC2)cc1 | 44.7µM* | ? | ? | . | 6.7 | 50.1µM*
COc1ccc(C(=O)NC(=S)NNC(=O)c2ccc(NC(C)=O)cc2)cc1Br | 39.8µM* | 12.2% | -2.2% | 15.0% | -23.2 | -15.4%
N=C(N)Sc1nc(N2CCCCC2)nc(N2CCCCC2)n1 | 8.7%[12.7 µM] | 30.2% | 79.4µM* | 10.5% | 4.2 | -13.8%
CN(C1=C(N2CCOCC2)C(=O)c2ccccc2C1=O)c1ccccc1 | 10µM* | 35.5µM* | 10µM* | 25.1µM* | -5.0 | 15.8µM*

Assay outcomes (PubChem BioAssay)
